Unmarked numbers belong to inactive results. Results filed as inconclusive are left out. The source made the active and inactive calls. Unless noted, calls come from the whole dose curve; as a rule, active = well fitted curve in the direction sought with a large enough effect in the repeat runs; inconclusive = weak or mixed curves; inactive = no such curve, though single readings can be large; an effect the other way counts as inactive or inconclusive.

Assay [1] in a line: Caspase-3/7 induction in CHO-K1 cells by small molecules, qHTS cell viability counter screen (AID 1346979). Note: nearly all actives have a fitted effect of over 35% in size. Note: potency is the fitted concentration of half-maximal effect. The gist of the method:
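Seeding: 1,500 CHO-K1 cells/well. Rest: 5hr, 37C. Treatment: compounds in DMSO, 16hr. Read: CellTiter-Fluor, 1hr, fluorescence.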
A general note: qHTS replaces the single test concentration by a dilution series.

Assay [2] is described as follows: Caspase-3/7 induction in CHO-K1 cells by small molecules, qHTS assay (AID 1346980). Note: nearly all actives have a fitted effect of over 15% in size. The gist of the method: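 Luminescent Caspase-Glo 3/7 read (30min, room temperature) quantified apoptosis induction. Cells were wild-type CHO-K1, treated with compound for 17hr at 37 C and 5% CO2.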
Assay [3] in a line: Caspase-3/7 induction in HepG2 cells by small molecules, qHTS cell viability counter screen (AID 1346981). Note: nearly all actives have a fitted effect of over 30% in size. Note: potency is the fitted concentration of half-maximal effect. The method in brief:
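Treatment of HepG2 cells with DMSO-delivered compounds ran 16 hr at 37 C following a 5-hr pre-incubation of 2,000 cells/well. CellTiter-Fluor fluorescence, read after 1 hr, served as the viability measure in a qHTS format.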

In assay [4] the target is Nuclear receptor subfamily 1 group I member 2 (Homo sapiens) (UniProt O75469). The experiment in a line: Human pregnane X receptor (PXR) small molecule agonists, qHTS assay (AID 1346982). Note: nearly all actives have a fitted effect of over 35% in size. Note: potency is the fitted concentration of half-maximal effect. The gist of the method: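 Stable HepG2 line reporting PXR-mediated CYP3A4 expression via luciferase. Treatment: 24 hr with compounds in DMSO at 37 C. Detection: ONE-Glo luminescence.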

In assay [5] the target is Acetylcholinesterase (Homo sapiens) (UniProt P22303). The experiment in a line: Acetylcholinesterase (AChE) small molecule antagonists: colormetric cell-based qHTS assay (AID 1347395; calls by dose curve; note: nearly all actives have a fitted effect of over 30% in size). The method in brief:
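Quantitative HTS in attached SH-SY5Y cells: 30 min compound exposure, then 90 min with acetylthiocholine and DTNB at 37 C; colour from thiocholine reports AChE activity.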

Assay [6] has the same target. Briefly: Acetylcholinesterase (AChE) small molecule antagonists: enzyme-based qHTS assay (AID 1347397; calls by dose curve; note: nearly all actives have a fitted effect of over 55% in size). The conditions noted are these: Potency: AChE enzyme activity inhibition. The gist of the method: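 First, recombinant human AChE (50 mU/mL as dispensed) received test compound or DMSO. Second, plates stood 30 min at room temperature. Third, DTNB and acetylthiocholine were added, followed by 10 min at room temperature and colorimetric detection.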

Assay [7] shares this target. The experiment in a line: Acetylcholinesterase (AChE) small molecule antagonists: fluorescence cell-based qHTS assay (AID 1347398; calls by dose curve; note: nearly all actives have a fitted effect of over 50% in size). The settings on record: Potency: AChE activity. The method in brief: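 Homogeneous quantitative HTS format. SH-SY5Y cells seeded at 2,000 per well settle overnight at 37 C. Compound pretreatment runs 30 min (37 C, 5% CO2); substrate/probe mix then reacts 40 min at RT before reading 490/520 nm.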

Assay [8] has as its target Cytochrome P450 2D6 (Homo sapiens) (UniProt P10635). The experiment in a line: Cytochrome P450 Family 2 Subfamily D Member 6 (CYP2D6) small molecule antagonists: luciferase reporter qHTS assay (AID 1671196). Note: series mostly up to about 120 µM; nearly all actives have a fitted effect of over 50% in size. The gist of the method: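 Chemicals tested for interference with CYP2D6 activity; proluciferin substrate, NADPH regeneration, 1 h at room temperature, luminescent detection.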
(In general: In a reporter assay the amount or activity of a reporter protein is the signal.)

Assay [9] concerns the target Cytochrome P450 2C9 (Homo sapiens) (UniProt P11712). The experiment in a line: Cytochrome P450 Family 2 Subfamily C Member 9 (CYP2C9) small molecule antagonists: luciferase reporter qHTS assay (AID 1671198). Note: nearly all actives have a fitted effect of over 50% in size. Note: potency is the fitted concentration of half-maximal effect. The method in brief: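 Enzyme-substrate mix preincubated with compound 10 min at room temperature; reaction started with NADPH regeneration solution, 1 h 37C. Luminescent luciferin product read after 20 min detection reagent.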

In assay [10] the target is Voltage-gated inwardly rectifying potassium channel KCNH2 (Homo sapiens) (UniProt Q12809). The experiment in a line: Human Ether-a-go-go-Related Gene (hERG) channel small molecule antagonists: fluorescence cell-based qHTS assay (AID 1671200). Note: nearly all actives have a fitted effect of over 50% in size. Note: potency is the fitted concentration of half-maximal effect. The gist of the method: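 First, 1000 cells per well are seeded and cultured overnight at 37 C. Next, FluxOR II dye is loaded for 1 h at room temperature, protected from light. After 10 more minutes, stimulus is added and fluorescence is read.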
In general terms: hERG is a cardiac potassium channel; its block is linked to QT prolongation.

Assay [11] addresses Acetylcholinesterase (Homo sapiens) (UniProt P22303). The experiment in a line: Acetylcholinesterase (AChE) small molecule antagonists: enzyme-based qHTS assay with human liver microsomes (AID 1347399; calls by dose curve; note: nearly all actives have a fitted effect of over 60% in size). The settings on record: Potency: qHTS inhibition. The gist of the method:
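Recombinant human AChE (50 mU/mL in the enzyme mix) and human liver microsomes (0.25 mg/mL final) were preincubated with compound and NADPH (0.25 mg/mL final) for 30 min at 37 C. Acetylthiocholine/DTNB was then added; thiocholine was read colorimetrically after 10 min at room temperature.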

The target in assay [12] is Cytochrome P450 2C19 (Homo sapiens) (UniProt P33261). The experiment in a line: Cytochrome P450 Family 2 Subfamily C Member 19 (CYP2C19) small molecule antagonists: luciferase reporter qHTS assay (AID 1671197). Note: nearly all actives have a fitted effect of over 65% in size. Note: potency is the fitted concentration of half-maximal effect. The method in brief: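 CYP2C19 P450-Glo, 1536-well qHTS. Cpd + enzyme/proluciferin substrate 10 min RT; + NADPH regen, 37C 1 h; stop with luciferin detection reagent, 20 min RT, luminescence (RLU). Pos ctrl ketoconazole.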

Assay [13] concerns the target Cytochrome P450 1A2 (Homo sapiens) (UniProt P05177). The experiment in a line: Cytochrome P450 Family 1 Subfamily A Member 2 (CYP1A2) small molecule antagonists: luciferase reporter qHTS assay (AID 1671199). Note: nearly all actives have a fitted effect of over 50% in size. Note: potency is the fitted concentration of half-maximal effect. The gist of the method: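 Read-out is luminescence from luciferin detection reagent (20 min) proportional to CYP1A2 activity; compounds in DMSO preincubated 10 min with enzyme and proluciferin substrate, then NADPH regeneration solution, 1 h, room temperature.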

For assay [14], the target named is Cytochrome P450 3A4 (Homo sapiens) (UniProt P08684). The experiment in a line: Cytochrome P450 Family 3 Subfamily A Member 4 (CYP3A4) small molecule antagonists: luciferase reporter qHTS assay (AID 1671201). Note: nearly all actives have a fitted effect of over 50% in size. Note: potency is the fitted concentration of half-maximal effect. The method in brief: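 Enzyme and proluciferin substrate are mixed with test chemicals for 10 min, then NADPH regeneration system drives turnover for 1 h at room temperature. A detection reagent halts the reaction; luminescence after 20 min gives relative activity.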
Chain of Cytochrome P450 3A4 (Homo sapiens) (P08684 whole entry, looked up): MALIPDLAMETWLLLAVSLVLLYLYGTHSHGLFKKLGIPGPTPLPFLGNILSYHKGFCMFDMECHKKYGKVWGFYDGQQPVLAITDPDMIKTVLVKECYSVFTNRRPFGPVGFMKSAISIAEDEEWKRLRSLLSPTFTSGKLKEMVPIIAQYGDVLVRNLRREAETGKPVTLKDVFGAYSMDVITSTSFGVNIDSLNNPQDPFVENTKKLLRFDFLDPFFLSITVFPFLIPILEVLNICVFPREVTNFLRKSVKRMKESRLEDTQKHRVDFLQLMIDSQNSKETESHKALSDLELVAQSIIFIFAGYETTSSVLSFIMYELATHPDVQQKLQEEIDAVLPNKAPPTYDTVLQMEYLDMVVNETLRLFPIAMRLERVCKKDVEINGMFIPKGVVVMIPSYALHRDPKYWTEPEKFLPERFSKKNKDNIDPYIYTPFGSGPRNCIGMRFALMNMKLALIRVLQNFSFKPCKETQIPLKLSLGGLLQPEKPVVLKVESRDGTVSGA

Chain of Cytochrome P450 2D6 (Homo sapiens) (P10635 whole entry, looked up): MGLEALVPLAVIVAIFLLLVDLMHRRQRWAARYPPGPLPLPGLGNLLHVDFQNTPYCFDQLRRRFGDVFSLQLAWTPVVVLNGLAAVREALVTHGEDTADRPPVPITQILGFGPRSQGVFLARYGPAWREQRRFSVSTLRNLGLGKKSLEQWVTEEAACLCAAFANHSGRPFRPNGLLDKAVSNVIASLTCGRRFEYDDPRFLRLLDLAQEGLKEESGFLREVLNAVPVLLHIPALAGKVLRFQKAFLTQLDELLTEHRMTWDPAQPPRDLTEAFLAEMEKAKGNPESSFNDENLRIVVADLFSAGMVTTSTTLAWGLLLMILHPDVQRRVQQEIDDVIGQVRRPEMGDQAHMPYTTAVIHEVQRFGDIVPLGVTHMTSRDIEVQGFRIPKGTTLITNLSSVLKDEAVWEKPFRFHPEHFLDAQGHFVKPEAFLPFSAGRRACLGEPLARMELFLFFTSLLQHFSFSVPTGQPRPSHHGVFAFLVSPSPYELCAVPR
Chain of Cytochrome P450 2C9 (Homo sapiens) (P11712 whole entry, looked up): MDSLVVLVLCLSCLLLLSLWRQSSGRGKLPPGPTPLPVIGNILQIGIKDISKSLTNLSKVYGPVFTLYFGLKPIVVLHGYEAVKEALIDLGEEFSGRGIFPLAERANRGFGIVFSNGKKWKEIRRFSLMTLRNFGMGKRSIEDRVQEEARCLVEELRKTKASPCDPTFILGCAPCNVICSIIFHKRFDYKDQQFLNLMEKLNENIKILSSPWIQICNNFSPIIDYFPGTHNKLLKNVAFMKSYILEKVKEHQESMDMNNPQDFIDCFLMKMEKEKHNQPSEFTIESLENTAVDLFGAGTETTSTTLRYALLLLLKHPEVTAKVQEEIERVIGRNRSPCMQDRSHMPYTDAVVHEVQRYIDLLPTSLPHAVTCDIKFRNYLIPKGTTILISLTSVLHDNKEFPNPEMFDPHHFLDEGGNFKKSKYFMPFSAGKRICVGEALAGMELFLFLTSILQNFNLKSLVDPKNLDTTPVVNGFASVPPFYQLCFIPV
Chain of Nuclear receptor subfamily 1 group I member 2 (Homo sapiens) (O75469 whole entry, looked up): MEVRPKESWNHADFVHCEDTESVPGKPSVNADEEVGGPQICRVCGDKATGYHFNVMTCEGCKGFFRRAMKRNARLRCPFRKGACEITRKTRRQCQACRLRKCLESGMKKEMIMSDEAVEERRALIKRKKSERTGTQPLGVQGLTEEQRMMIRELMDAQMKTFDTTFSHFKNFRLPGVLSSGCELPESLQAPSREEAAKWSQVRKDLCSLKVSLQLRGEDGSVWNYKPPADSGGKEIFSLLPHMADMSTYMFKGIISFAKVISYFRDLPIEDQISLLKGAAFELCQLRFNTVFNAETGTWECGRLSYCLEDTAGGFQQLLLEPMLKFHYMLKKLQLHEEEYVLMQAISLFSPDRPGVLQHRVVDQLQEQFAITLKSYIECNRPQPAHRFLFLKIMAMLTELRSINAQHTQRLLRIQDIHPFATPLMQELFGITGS
Chain of Cytochrome P450 1A2 (Homo sapiens) (P05177 whole entry, looked up): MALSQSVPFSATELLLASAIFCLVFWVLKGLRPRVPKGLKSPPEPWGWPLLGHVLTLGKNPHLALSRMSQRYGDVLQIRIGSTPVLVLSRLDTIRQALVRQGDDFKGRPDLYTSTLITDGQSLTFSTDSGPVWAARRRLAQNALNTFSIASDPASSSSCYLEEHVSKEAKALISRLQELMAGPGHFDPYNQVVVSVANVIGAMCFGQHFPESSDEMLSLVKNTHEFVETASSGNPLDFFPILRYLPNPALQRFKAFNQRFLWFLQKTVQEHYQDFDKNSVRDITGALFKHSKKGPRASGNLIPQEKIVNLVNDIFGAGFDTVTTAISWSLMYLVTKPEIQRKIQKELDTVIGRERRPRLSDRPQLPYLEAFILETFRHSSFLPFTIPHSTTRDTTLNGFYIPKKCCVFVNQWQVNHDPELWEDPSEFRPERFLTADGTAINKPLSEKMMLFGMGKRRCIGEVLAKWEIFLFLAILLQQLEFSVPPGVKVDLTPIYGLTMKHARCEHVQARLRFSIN
Chain of Cytochrome P450 2C19 (Homo sapiens) (P33261 whole entry, looked up): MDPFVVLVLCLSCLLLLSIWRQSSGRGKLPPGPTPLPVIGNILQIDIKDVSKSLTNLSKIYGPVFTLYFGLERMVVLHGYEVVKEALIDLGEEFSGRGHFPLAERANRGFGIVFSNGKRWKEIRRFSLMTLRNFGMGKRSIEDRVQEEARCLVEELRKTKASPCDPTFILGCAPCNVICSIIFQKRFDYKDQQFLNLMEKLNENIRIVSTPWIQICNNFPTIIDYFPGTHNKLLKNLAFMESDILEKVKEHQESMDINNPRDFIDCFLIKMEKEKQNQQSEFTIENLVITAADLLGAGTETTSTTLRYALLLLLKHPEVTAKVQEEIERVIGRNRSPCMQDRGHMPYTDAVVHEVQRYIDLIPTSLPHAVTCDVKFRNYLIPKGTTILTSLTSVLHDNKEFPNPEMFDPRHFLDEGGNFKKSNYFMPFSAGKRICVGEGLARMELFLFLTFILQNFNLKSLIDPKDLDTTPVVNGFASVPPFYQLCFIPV
Chain of Voltage-gated inwardly rectifying potassium channel KCNH2 (Homo sapiens) (Q12809 whole entry, looked up): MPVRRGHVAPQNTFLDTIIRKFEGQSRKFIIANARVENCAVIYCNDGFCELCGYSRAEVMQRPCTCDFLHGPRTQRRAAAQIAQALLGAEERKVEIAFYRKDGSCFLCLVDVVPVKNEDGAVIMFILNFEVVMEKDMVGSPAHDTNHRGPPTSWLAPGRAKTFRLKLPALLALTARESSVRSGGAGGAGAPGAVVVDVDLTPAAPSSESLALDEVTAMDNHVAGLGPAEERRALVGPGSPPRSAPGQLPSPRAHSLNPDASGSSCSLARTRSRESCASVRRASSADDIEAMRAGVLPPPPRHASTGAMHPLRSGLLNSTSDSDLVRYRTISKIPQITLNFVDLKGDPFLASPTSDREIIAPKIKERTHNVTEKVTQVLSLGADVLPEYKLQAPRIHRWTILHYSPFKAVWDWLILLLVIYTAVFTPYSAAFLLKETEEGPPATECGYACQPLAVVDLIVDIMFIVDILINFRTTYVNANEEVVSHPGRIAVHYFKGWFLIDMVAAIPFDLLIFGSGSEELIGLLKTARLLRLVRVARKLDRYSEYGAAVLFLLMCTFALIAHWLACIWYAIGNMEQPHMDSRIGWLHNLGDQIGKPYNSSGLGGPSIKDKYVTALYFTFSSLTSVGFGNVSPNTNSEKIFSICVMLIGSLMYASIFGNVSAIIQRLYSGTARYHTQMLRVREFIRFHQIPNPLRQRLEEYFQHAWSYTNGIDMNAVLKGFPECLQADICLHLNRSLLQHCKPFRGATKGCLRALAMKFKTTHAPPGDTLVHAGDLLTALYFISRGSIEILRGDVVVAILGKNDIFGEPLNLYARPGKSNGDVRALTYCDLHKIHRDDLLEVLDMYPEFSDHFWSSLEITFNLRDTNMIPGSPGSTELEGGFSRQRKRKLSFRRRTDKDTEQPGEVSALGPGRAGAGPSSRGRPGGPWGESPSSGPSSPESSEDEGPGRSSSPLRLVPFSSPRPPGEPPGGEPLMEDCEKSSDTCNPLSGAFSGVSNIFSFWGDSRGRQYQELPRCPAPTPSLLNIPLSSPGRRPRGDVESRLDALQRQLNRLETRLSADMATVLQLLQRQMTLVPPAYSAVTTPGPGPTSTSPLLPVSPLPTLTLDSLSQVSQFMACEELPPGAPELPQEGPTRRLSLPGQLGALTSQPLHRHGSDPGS
Chain of Acetylcholinesterase (Homo sapiens) (P22303 whole entry, looked up): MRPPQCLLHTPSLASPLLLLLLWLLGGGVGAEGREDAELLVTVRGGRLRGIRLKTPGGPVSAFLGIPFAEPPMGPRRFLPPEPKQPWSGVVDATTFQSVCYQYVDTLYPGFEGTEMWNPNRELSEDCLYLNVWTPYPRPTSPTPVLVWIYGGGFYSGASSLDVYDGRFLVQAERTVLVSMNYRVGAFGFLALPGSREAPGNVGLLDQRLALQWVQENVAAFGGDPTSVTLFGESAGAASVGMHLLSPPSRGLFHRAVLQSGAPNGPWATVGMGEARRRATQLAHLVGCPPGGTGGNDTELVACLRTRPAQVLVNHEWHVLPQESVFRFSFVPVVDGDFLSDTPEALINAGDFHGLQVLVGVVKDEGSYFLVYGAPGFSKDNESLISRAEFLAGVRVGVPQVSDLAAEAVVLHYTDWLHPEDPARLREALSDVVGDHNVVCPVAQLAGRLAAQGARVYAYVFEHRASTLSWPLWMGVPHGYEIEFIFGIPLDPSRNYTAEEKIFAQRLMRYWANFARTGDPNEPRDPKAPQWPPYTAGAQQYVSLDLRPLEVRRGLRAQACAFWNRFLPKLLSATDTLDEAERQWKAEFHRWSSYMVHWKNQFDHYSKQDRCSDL

Regarding `Cc1ccc(C(=O)Cl)cc1`, the Potency result in [1], in assay [2], in assay [3], in [4], in [5] and in assay [6] was “inactive” in each case. The Potency result in assay [7], in [8], in assay [9] and in assay [10] was “inactive” each time.
On to `CC(=O)c1cc(C(C)(C)C)cc2c1CCC2(C)C`, for which the Potency result in assay [1], in assay [2], in assay [3], in [4], in [5] and in assay [6] was “inactive” each time. The Potency entry in assay [7], in assay [11], in [8], in assay [12], in assay [10] and in [14] was “inactive” each time. Besides, the Potency in assay [13] is 31.7 µM (active).
For the molecule `Cc1cc(C)c(C2=C(OC(=O)CC(C)(C)C)C3(CCCC3)OC2=O)c(C)c1`, the Potency entry in assay [1], in assay [2], in assay [3], in assay [4], in assay [5] and in [6] was “inactive” in each case. In addition, the Potency result in assay [7], in assay [11], in [8], in [13] and in [10] was “inactive” throughout. Also, in [14], the Potency was 37.3 µM (active).
For `CC(O)C#N` (centres undefined), the Potency entry in assay [1], in assay [2], in [3], in assay [4], in assay [5] and in assay [6] was “inactive” throughout. For the same molecule, the Potency entry in [7], in assay [8], in [12], in assay [9], in [13] and in assay [10] was “inactive” each time. Besides, in assay [14], the Potency result was “inactive”.
In the case of `C[C@@H]1CC[C@@]2(OC1)O[C@H]1[C@@H](O)[C@H]3[C@@H]4CC[C@H]5C[C@@H](O[C@@H]6O[C@H](CO)[C@H](O[C@@H]7O[C@H](CO)[C@@H](O)[C@H](O[C@@H]8OC[C@@H](O)[C@H](O)[C@H]8O)[C@H]7O[C@@H]7O[C@H](CO)[C@@H](O)[C@H](O[C@@H]8O[C@H](CO)[C@@H](O)[C@H](O)[C@H]8O)[C@H]7O)[C@H](O)[C@H]6O)[C@H](O)C[C@]5(C)[C@H]4CC[C@]3(C)[C@H]1[C@@H]2C`, the Potency in [1] was 4.59 µM (active); in assay [3], 36.5 µM (active); in [10], 11.6 µM (active). The Potency result in [2], in assay [4], in assay [5], in [6], in assay [11] and in assay [8] was “inactive” each time. Further, the Potency result in assay [12], in assay [9] and in [13] was “inactive” in each case.
Consider `CC(C)(COCC1CO1)COCC1CO1` (centres undefined), for which the Potency result in assay [1], in assay [2], in [3], in [4], in assay [5] and in assay [6] was “inactive” throughout. In addition, the Potency entry in assay [7], in assay [11], in [8], in [9] and in [14] was “inactive” in each case. In assay [12], the Potency was 79.6 µM (active).
As for `COP(=O)(CCC(=O)NCO)OC`, the Potency entry in [1], in assay [2], in [3], in assay [4], in assay [5] and in assay [6] was “inactive” in each case. For the same molecule, the Potency result in assay [7], in assay [8], in assay [12], in assay [9], in assay [13] and in assay [10] was “inactive” in each case. In [14], the Potency entry is “inactive”.
On to `C1CCC2CCCCC2C1` (centres undefined), for which the Potency entry in assay [1], in assay [2], in assay [3], in [4], in assay [5] and in assay [6] was “inactive” each time. Besides, the Potency result in assay [7], in assay [11], in assay [8], in assay [12], in [9] and in assay [14] was “inactive” throughout.
Regarding `CCCCOCN(C(=O)CCl)c1c(CC)cccc1CC`, the Potency in assay [1] is 61.1 µM (active); in assay [4], 2.73 µM (active); in [12], 0.894 µM (active); in assay [9], 3.99 µM (active); in [14], 7.1 µM (active). In addition, the Potency result in assay [2], in assay [3], in assay [5], in [6], in assay [7] and in assay [11] was “inactive” throughout. Besides, in assay [10], the Potency result is “inactive”.

The record behind these values is PubChem BioAssay (Tox21).
